Measured values reported in PubChem BioAssay (Tox21).
Inconclusive results are not listed. Values without a mark were called inactive. The call rests on the fitted dose curve; in most records, active means well fitted cell-killing curve with a large enough effect in the repeat runs; inconclusive means weak or mixed curves; inactive means flat fitted curve, though single readings scatter.

Assay: qHTS RealTime-Glo MT Cell Viability Assay in HepG2 cells - 8 hour (AID 1224873); further: nearly all actives have a fitted effect of over 55% in size
Settings: RealTime-Glo luminescence; series mostly up to 76.8 µM; viability change, negative = cytotoxic: at the top concentration
From the text: National Center for Advancing Translational Sciences [NCATS]
NIH Chemical Genomics Center [NCGC]
U.S. Environmental Protection Agency [EPA]
National Institutes of Environmental Health Sciences [NIEHS]
National Toxicology Program [NTP]
U.S. Food and Drug Administration [FDA]
Measure of cell viability is critical in the cell-base assay. Analysis of cell viability is necessary for the characterization of cell responses to cytotoxic drugs and environmental stress. A RealTime-Glo MT Cell Viability Assay to monitor cell viability in real time of continues cell culture during 40 hours of compound treatment was used to screen Tox21 10K library compounds in HepG2 cells. The RealTime-Glo MT Cell Viability Assay is a nonlytic, homogeneous, bioluminescent method to measure cell viability in real time using a simple, plate-based method. The assay involves adding NanoLuc luciferase and a cell-permeant prosubstrate to cells in culture. Viable cells reduce the proprietary prosubstrate to generate a substrate for NanoLuc luciferase. This substrate diffuses from cells into the surrounding culture medium, where it is rapidly used by the NanoLuc Enzyme to produce a luminescent signal. The signal correlates with the number of viable cells, making the assay well suited for cytotoxicity studies.
Tox21 Assay Protocol Summary:
The mixture of HepG2 cell suspension and reagents were dispensed at 600cells/6 ul/well in 1536-well tissue culture treated black solid bottom plates using a Multidrop dispenser. After the assay plates were incubated at a 37 C/5% CO2 incubator for 5 hours, 23 nL of compounds dissolved in DMSO, positive and negative controls was transferred to the assay plate by a pintool work station. The plates were incubated at 37 C for 40 hours. The luminescence intensity were measured at 0h, 8h, 16h, 24h, 32h and 40h time points using ViewLux plate reader during compound treatment.
On the % scale 0 is the no-effect control and ±100 the full control effect.

Row | SMILES | viability change, negative = cytotoxic
1 | Cc1cnc(NS(=O)(=O)c2ccc(N)cc2)nc1 | 0.619% [at 35.3 µM]
2 | CCC=O | -2.51%
3 | CCOC(=O)c1cccc(N)c1 | 7.91% [at 35.3 µM]
4 | Cc1ccc(C#N)cc1 | 0.451%
5 | N=C(N)c1ccc2cc(OC(=O)c3ccc(N=C(N)N)cc3)ccc2c1 | 1.7% [at 35.3 µM]
6 | c1cnc(N2CCN(Cc3ccc4c(c3)OCO4)CC2)nc1 | 0.337% [at 35.3 µM]
7 | CC/C=C\CC/C=C/CO | -1.11%
8 | CC(=O)Nc1ccc(S(N)(=O)=O)cc1 | 4.32%
9 | COC(=O)c1cc(C(=O)OC)cc(S(=O)(=O)O)c1 | -2.59%
10 | CCO/C([O-])=N/c1c[n+](N2CCOCC2)no1 | -0.188% [at 35.3 µM]
11 | CCOC(=O)[C@H](CCc1ccccc1)N[C@@H](C)C(=O)N1[C@H](C(=O)O)C[C@@H]2CCC[C@@H]21 | 2.66% [at 35.3 µM]
12 | N=C(N)c1ccc(OCCCOc2ccc(C(=N)N)cc2)cc1 | 0.208% [at 35.3 µM]
13 | NS(=O)(=O)c1ccc(C(=O)O)cc1 | 6.13% [at 35.3 µM]
14 | CCCC(=O)O[C@]1(C(=O)CO)CC[C@H]2[C@@H]3CCC4=CC(=O)CC[C@]4(C)[C@H]3[C@@H](O)C[C@@]21C | -0.403% [at 35.3 µM]
15 | CCCN1CCCC[C@H]1C(=O)Nc1c(C)cccc1C | 1.38% [at 35.3 µM]
16 | CC(C)c1cc2c(cc1S(=O)(=O)O)[C@@]1(C)CCC[C@@](C)(C(=O)O)[C@@H]1CC2 | 6.07% [at 35.3 µM]
17 | COCCCOCCCOC | 0.166%
18 | O=C(O)CCCl | -1.97%
19 | O=[N+]([O-])c1ccc(F)cc1F | 0.191%
20 | CN1CCC(=C2c3ccccc3CC(=O)c3sccc32)CC1 | 0.351% [at 35.3 µM]

Row | SMILES | viability change, negative = cytotoxic
21 | CS(=O)(=O)O | 0.733%
22 | OC1CCCCC1c1ccccc1 (stereo not given) | 0.817%
23 | C1OCOCO1 | 0.456%
24 | C[C@H](NC(CCc1ccccc1)C(=O)O)C(=O)N1CCC[C@H]1C(=O)O (stereo not given in full) | -0.0564% [at 35.3 µM]
25 | CCn1ccnc1CC1COc2ccccc2O1 (stereo not given) | 0.871% [at 35.3 µM]
26 | CCCCCCCCCCCCCC=O | 0.248% [at 6.97 µM]
27 | CCCCCSCCCCC | 2.43%
28 | CC(=O)CC(C)C | 3.41%
29 | COC(C)(C)CCCC(C)CC=O (stereo not given) | 0.131%
30 | C=CCOCC(CC)(CO)COCC=C | 1.16%
31 | NC(=O)c1ccc(N)cc1 | 3.72%
32 | O=Cc1cccc([N+](=O)[O-])c1 | 5.64%
33 | CCOC(C)(C)C | 1.16%
34 | COC(=O)c1ccc(C)cc1C1=NC(C)(C(C)C)C(=O)N1 (stereo not given) | 3.84%
35 | CN1CC(=O)NC1=N | 1.35% [at 35.3 µM]
36 | O=C1OC(=O)C2CCCCC12 (stereo not given) | 0.691%
37 | CN1CCCC1 | 2.35%
38 | CN(C)CCCSc1ccccc1NC(=O)/C=C/c1ccccc1 | 1.14% [at 35.3 µM]
39 | C=C(C)CS(=O)(=O)O | -0.807%
40 | CCC(C)S (stereo not given) | 0.999% [at 2.72 µM]
